Measurements as given in PubChem BioAssay (NCI).
About 83,000 compounds went through this panel and 20% of them were active in at least one assay; those are over-represented in the sample as a whole.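 48-hour exposure, single concentration, 96-well plates; percent growth endpoint where 0 means no net growth. Active: below 10.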 Values without a mark were called inactive. Active and inactive are the calls of the source.

Columns and labels:
Experiment in all cases: NCI-60 one-dose screen, 48 h (100 = growth as untreated, 0 = no growth, -100 = all killed)
Conditions in all cases: 10 µM unless noted
SR leukemia = system: SR leukemia
OVCAR-8 ovarian = system: OVCAR-8 ovarian
OVCAR-5 ovarian = system: OVCAR-5 ovarian
OVCAR-4 ovarian = system: OVCAR-4 ovarian
SK-OV-3 ovarian = system: SK-OV-3 ovarian
IGROV1 ovarian = system: IGROV1 ovarian
OVCAR-3 ovarian = system: OVCAR-3 ovarian
HS 578T breast = system: HS 578T breast
NCI/ADR-RES ovarian = system: NCI/ADR-RES ovarian
T-47D breast = system: T-47D breast
BT-549 breast = system: BT-549 breast
MDA-MB-435 melanoma = system: MDA-MB-435 melanoma
SW-620 colon = system: SW-620 colon
MCF7 breast = system: MCF7 breast
HCT-116 colon = system: HCT-116 colon
HCC-2998 colon = system: HCC-2998 colon
KM12 colon = system: KM12 colon
RPMI-8226 leukemia = system: RPMI-8226 leukemia

SMILES | growth (SR leukemia) | growth (OVCAR-8 ovarian) | growth (OVCAR-5 ovarian) | growth (OVCAR-4 ovarian) | growth (SK-OV-3 ovarian) | growth (IGROV1 ovarian) | growth (OVCAR-3 ovarian) | growth (HS 578T breast) | growth (NCI/ADR-RES ovarian) | growth (T-47D breast) | growth (BT-549 breast) | growth (MDA-MB-435 melanoma) | growth (SW-620 colon) | growth (MCF7 breast) | growth (HCT-116 colon) | growth (HCC-2998 colon) | growth (KM12 colon) | growth (RPMI-8226 leukemia)
CSc1[nH]c2ncnc(N)c2c1C#N | 99.5% | 115% | 87.4% | 94.2% | 92.7% | 92.4% | 125% | 130% | 86.1% | 97.3% | 85.9% | 102% | 128% | 100% | 102% | 108% | 122% | –
O=C(Nc1ccc(Nc2cc(Nc3ccccc3)ncn2)cc1)Nc1cc(C(F)(F)F)ccc1F | 42% | – | 78.1% | 71.2% | 101% | 90.3% | 88.5% | 78.9% | 81.1% | 24.1% | 85.3% | 75.8% | 120% | 51.6% | 63.7% | 93.7% | 23.3% | 65.1%
CNCc1cccc2c1OCCOCCOCCN(C)S(=O)(=O)c1ccc(cc1)-c1cnc(N)c(n1)C(=O)N2 | -35% (active) | 52.9% | 160% | 72.8% | 19.4% | 42.5% | 42.8% | 56.9% | 80.1% | 47% | 55.6% | 46.2% | 37.8% | 42.2% | 15.4% | 75.5% | 43.6% | –
CCCCCCCCCC(=O)Oc1ccc(/C(=C(/C)Cc2cccc(OC)c2)c2ccc(OCCN(C)C)cc2)cc1 | 106% | – | 101% | 115% | 113% | 110% | 109% | 108% | 98.4% | 69.4% | 108% | 103% | 104% | 58.2% | 102% | – | 104% | 106%
COc1ccc(-c2nc(Nc3cc(C)[nH]n3)c3ccccc3n2)cc1 | 23.7% | – | 59.8% | 60.1% | 53.1% | 1.47% (active) | 52.2% | 2.72% (active) | 74.3% | 28.6% | 51.7% | 26.6% | 35.4% | 22.1% | 29.5% | 74.2% | 18.3% | 50.7%
COc1ccc(C/C(C)=C(\c2ccc(Cl)cc2)c2ccc(OCCN3CCCCCC3)cc2)cc1 | 9.97% (active) | – | 82.5% | 95.7% | 103% | 78.1% | 80.4% | 98.4% | 85.7% | 56.8% | 94.9% | 88.7% | 58.4% | 62.7% | 56.5% | 83.1% | 73.9% | 54.3%
CNC(=O)c1cc(Oc2ccc3nc(NC(=O)Nc4ccc(CN5CCOCC5)c(C(F)(F)F)c4)sc3c2)ccn1 | -0.0928% (active) | 18% | 38.6% | 20% | 79.1% | 40% | 6.85% (active) | 47.3% | 4.65% (active) | 22.7% | 12.2% | 13% | 27.4% | 6.95% (active) | 6.2% (active) | 32.3% | 6.28% (active) | –
Cc1ccc2c(c1)O/C(=C\c1cccc(OCC(=O)c3ccccc3)c1)C2=O | 44.9% | – | 109% | 104% | 108% | 95.5% | 118% | 96.6% | 101% | 87.6% | 104% | 96.5% | 102% | – | 84.4% | 130% | 85.3% | 188%
COc1cccc(-c2cn3c(ccc4ccccc43)n2)c1 | 31.9% | 45.7% | 52.7% | 61.6% | 45.7% | 41.2% | 16.7% | 21.6% | 15% | 46.1% | 37.8% | -25.6% (active) | 26.2% | 17.4% | 40.6% | 68.8% | 34.6% | –
Cc1cc(Cl)ccc1Nc1nc(C(F)(F)F)ccc1C(=O)N/N=C/c1ccc(F)cc1 | -30.8% (active) | – | 18.6% | 5.75% (active) | 21.3% | 8.97% (active) | 9.84% (active) | 4.52% (active) | 10.5% | 28.4% | 3.74% (active) | 31.9% | 12.7% | -15.2% (active) | 8.67% (active) | 12.4% | 7.78% (active) | -41.5% (active)
COc1ccc(C2c3ccc4ccccc4c3Oc3ncnc(N)c32)cc1 (centres undefined) | 46% | 92.8% | 97.9% | 89% | 62.1% | 64.3% | 88% | 82.2% | 74.7% | 60.1% | 88.3% | 8.46% (active) | 76.8% | 68.1% | 92.9% | 104% | 72.4% | –
O=C(CCCN1CCOCC1)Nc1ccc(Cn2nnc3c2C(=O)c2nnn(Cc4ccc(NC(=O)CCCN5CCOCC5)cc4)c2C3=O)cc1 | 10.6% | 38.5% | 121% | -65.7% (active) | 92.1% | 3.22% (active) | -1.11% (active) | 101% | 102% | -16.5% (active) | 42.6% | -78.9% (active) | 30.2% | -58.6% (active) | 0.281% (active) | 13.1% | 65.3% | –
C/C(=C(/c1ccc(O)cc1)c1ccc(OCCN(C)C)cc1)c1ccccc1 | 63.7% | – | 87.6% | 83.2% | 90.2% | 89.1% | 90.2% | 90% | 81.3% | 42.6% | 92.4% | 77.2% | 101% | 32.6% | 68.4% | 97.8% | 81.1% | 85.1%
Cc1sc2nc3[nH]/c(=C\c4ccc(Cl)cc4)c(=O)n3c(=O)c2c1C | 86.6% | – | 81.7% | 105% | 105% | 107% | 107% | 111% | 107% | 103% | 105% | 98% | 102% | 100% | 102% | – | 108% | 97.1%
Cc1cc2cc3cc(C)c(N(C)C)cc3[n+](C)c2cc1N(C)C | 76.9% | – | 63.4% | 38.5% | 20.2% | -3.39% (active) | -7.45% (active) | 33.1% | 78.4% | 16.4% | -28.7% (active) | 35.3% | 14.6% | 14% | 12.6% | 25.6% | 3.5% (active) | 4.78% (active)
COC(=O)C12C3C(=O)N(c4ccc(OC)cc4)C(=O)C3C(c3cn(-c4ccccc4)nc3C)N1[C@H](c1cn(-c3ccccc3)nc1C)[C@@H]1C(=O)N(c3ccc(OC)cc3)C(=O)[C@@H]12 (some centres undefined) | 91% | – | 103% | 108% | 101% | 107% | 104% | 106% | 97.4% | 102% | – | 102% | 100% | 102% | 104% | – | 106% | 106%
C[C@@H]1CCC2=C(CCC[C@]2(C)C(=O)O)[C@@]1(C)CCc1ccoc1 | 97.6% | – | 112% | 109% | 99.1% | 99.8% | 101% | 88% | – | – | 117% | 107% | 98.8% | 96.7% | 96% | 87.6% | 97.7% | 92.9%
COCCCNc1nc(NC(=O)c2ccc(F)cc2C)cc(-c2cccnc2)n1 | 110% | 91.6% | 106% | 117% | 108% | 109% | 106% | 94% | 94.2% | 89.4% | 103% | 103% | 109% | 103% | 101% | 103% | 104% | –
